Test results: PubChem BioAssay (NCI)
Compounds without any hit were thinned out: in the full panel of roughly 83,000, 20% have a hit.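 Cell lines were cultured in 96-well plates, exposed to a single compound concentration, and assessed for percent growth 48 hours later.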 Values without a mark were called inactive. The source made the active and inactive calls. The calls were made as follows: active = growth percent below 10; inactive = the rest.

Key:
Assay in all cases: NCI-60 one-dose screen, 48 h (100 = growth as untreated, 0 = no growth, -100 = all killed)
Details in all cases: 10 µM
[1] = test system: SK-MEL-2 melanoma
[2] = test system: EKVX NSCLC
[3] = test system: SN12C renal
[4] = test system: TK-10 renal
[5] = test system: CAKI-1 renal
[6] = test system: A498 renal
[7] = test system: CCRF-CEM leukemia
[8] = test system: MOLT-4 leukemia
[9] = test system: SR leukemia
[10] = test system: RPMI-8226 leukemia
[11] = test system: OVCAR-8 ovarian
[12] = test system: SK-OV-3 ovarian
[13] = test system: OVCAR-3 ovarian
[14] = test system: HS 578T breast
[15] = test system: NCI/ADR-RES ovarian
[16] = test system: UO-31 renal
[17] = test system: ACHN renal
[18] = test system: OVCAR-5 ovarian
[19] = test system: OVCAR-4 ovarian
[20] = test system: IGROV1 ovarian

| Structure (SMILES) | growth [1] | growth [2] | growth [3] | growth [4] [%] | growth [5] | growth [6] | growth [7] [%] | growth [8] | growth [9] | growth [10] | growth [11] | growth [12] | growth [13] | growth [14] | growth [15] | growth [16] [%] | growth [17] | growth [18] [%] | growth [19] | growth [20] |
| --- | --- | --- | --- | --- | --- | --- | --- | --- | --- | --- | --- | --- | --- | --- | --- | --- | --- | --- | --- | --- |
| COc1cc(C2CC(c3ccc4c(c3)OCO4)=NN2c2ccccc2)cc(OC)c1OC (stereo unspecified) | 108% | 89.4% | 90.9% | 112 | 75.4% | 97.9% | 80.8 | 82.3% | 71.9% | 75.7% | 99.3% | 107% | 89.8% | 93.6% | 77.7% |  |  |  |  |  |
| CCCCC/C=C/C/C=C/CCCCCCCC1=NC(C)(C)CN1C(C)C | 84.6% | 51.9% | 47.9% |  |  |  |  | 1.44% (active) | 2.99% (active) | -35.7% (active) | 28.3% | 68.1% | 17.4% | 26.7% | 37.1% | 26.2 | 32.9% | 62.9 | 27.2% | 8.27% (active) |
| Cc1ccc(C(C)C)c(O)c1NC(=O)OC(C)C | 96.6% | 92.3% | 91.9% | 116 | 121% | 91.5% | 104 | 122% | 115% | 102% | 95.7% | 106% | 104% | 95.8% | 98.3% |  |  |  |  |  |
| CC(=O)COc1ccc(Cl)cc1Cl | 113% | 93% | 95.3% | 105 | 107% | 82.9% |  |  |  | 86.7% | 107% | 122% | 120% | 117% |  |  | 116% | 112 | 116% |  |
| COc1ccc2c(c1)C(CC(=O)NN)CCC2 (stereo unspecified) | 108% | 109% | 104% | 98.7 | 91.2% | 93.2% |  | 86.8% |  | 113% | 99.1% | 115% | 112% | 102% | 108% |  | 99.6% | 100 | 110% |  |
| Cc1c(C(N)=O)sc2c1c(=O)n(Cc1ccccc1)c1nnc(-c3ccc(Br)cc3)n21 | 42.5% | 36.7% | 32.8% | 47.4 | 1.27% (active) | 56% |  |  |  | 12.1% | 0.274% (active) | 33.2% | 49.5% | 73.6% | 6.12% (active) |  | 10.1% | 48.6 | 40.2% |  |
| O=C(c1ccccc1)N(C(=O)c1ccccc1)N1CCCC1 | 95.6% | 103% | 100% | 101 |  | 106% | 94.8 | 99.3% |  | 103% |  | 109% | 110% | 105% | 102% |  | 96.3% | 99.3 | 106% |  |
| O=C1c2ccccc2C(=O)c2c1ccc1c(=O)n(-c3ccccc3C(F)(F)F)nnc21 | 56.5% | 36.3% |  | 54.8 | 24.3% | 82% | 15 | 7.06% (active) | 31.1% | 18% | 9.15% (active) | 69.9% | -17.6% (active) | 73.1% |  | 22.6 | 23.6% | 34.2 | 1.52% (active) | -27.9% (active) |
| O=C1/C(=C/c2ccc3c(c2)OCO3)SC(=S)N1C1c2ccccc2Oc2ccccc21 | 115% | 96.8% |  | 101 | 92.8% | 101% | 86.7 | 96.5% | 84.1% | 106% | 98.9% | 107% | 98.1% | 90.9% | 95.4% | 74.2 | 91.2% | 96.5 | 102% | 90.6% |
| O=[N+]([O-])c1ccc(NCSc2ccc(Cl)cc2)cc1 | 98.5% | 97.3% | 86% | 105 | 96.2% |  | 50.4 | 61.7% |  | 91.8% | 97% | 109% | 106% |  | 102% |  | 92.8% | 106 | 117% |  |
| COc1ccccc1N1CCCSC1=Nc1ccccc1 | 121% | 110% | 91.6% |  |  | 99.8% | 67.6 | 62.1% |  | 43.6% | 104% | 113% | 94.1% | 117% | 103% | 81.2 | 114% | 93.9 | 151% |  |
| COc1ccc(N=Nc2cc(OC)c(OC)c(OC)c2)cc1 | 74.1% | 77.3% |  | 84.7 | 70.2% | 73.5% | 65.6 | 78% | 58.2% | 72.8% | 87.2% | 77.6% | 87.7% | 79.3% | 91.2% | 58.6 | 80.2% | 77.8 | 100% | 62.7% |
| Cc1ccc(C)c(COc2cc(NC(=O)c3ccc4c(c3)OCO4)ccc2N(C)S(C)(=O)=O)c1 | 37.6% | 29.6% | 27.2% | 54.1 | 15.6% | -11.3% (active) | 13.2 | 7.75% (active) | 13.2% | 24.9% | 24.9% | -21% (active) | -20.6% (active) | -32.9% (active) | -5.26% (active) |  | 29.3% | 30.7 | 29.7% |  |
| CC(=O)OC1CC2C(C)(C)CCC[C@]2(C)C2=C1C(O)=C(C(C)C)C(=O)C2=O (stereo partly specified) | -2.83% (active) | -15.7% (active) | 3.28% (active) | 22.5 | -5.22% (active) |  | 26.8 | 17.4% | 2.66% (active) | 4.43% (active) | 13.4% | 19.3% | -54% (active) | 28.9% | 3.62% (active) |  | -95.3% (active) |  |  |  |
| COc1cccc(-c2nc3sccn3c2-c2cccc(S(C)(=O)=O)c2)c1 | 115% | 78.4% |  | 102 | 82.2% | 106% | 98.2 | 104% | 94.7% | 95.9% | 101% | 114% | 113% | 99.3% | 92.5% | 73.1 | 96.2% | 96.3 | 107% | 99% |
| COc1ccc(/C=c2\sc3n(c2=O)C(c2cc(OC)c(OC)c(OC)c2)C=C(c2ccc(OC)c(OC)c2)N=3)cc1OC (stereo unspecified) | 106% | 101% | 93.9% | 105 | 105% | 94.5% | 64.4 | 79.5% | 91.5% | 63.7% | 98.8% | 108% | 103% | 90.8% | 97.5% |  |  |  |  |  |
| COc1ccc2c(c1)CC=C1[C@@H]2CC[C@]2(C)C(=O)/C(=N/O)C[C@@H]12 | 115% | 76.6% | 82.7% | 92.7 | 6.9% (active) |  | 33.1 | 63.3% | 74.6% | 83.8% | 102% | 116% | 106% | 90.3% | 90.3% |  | 74.4% | 86.1 |  |  |
| Clc1ccc(Cc2ccncc2)cc1 | 121% | 101% | 95.4% | 130 | 130% | 104% | 104 | 114% | 97.6% | 109% | 99% | 113% | 110% | 105% | 108% |  |  |  |  |  |
| Fc1ccc(C(c2ccc(F)cc2)C(Cl)Cl)cc1 | 97.1% | 101% | 108% | 110 | 96.8% |  | 93.7 | 94.2% |  | 97.3% | 101% | 106% | 105% |  | 107% |  | 102% | 105 | 105% |  |
